According to paper PMC11006913:
Positions count from the first letter of the chain named.

Columns and labels:
Experiment in all cases: PBM; 200 nM protein, PBS
Details in all cases: dsDNA, one strand shown
HESX1 = HESX1 (Homo sapiens, UniProt Q9UBX0 95-180)
HOXA2 [1] = molecular target: HOXA2 (Homo sapiens, UniProt O43364 129-215, R185T)
MSX2 [2] = molecular target: MSX2 (Homo sapiens, UniProt P35548 130-214, R199I)
NKX2-6 [3] = molecular target: T1, NKX2-6 (Homo sapiens, UniProt A6NCS4 118-204)
T1 sequence: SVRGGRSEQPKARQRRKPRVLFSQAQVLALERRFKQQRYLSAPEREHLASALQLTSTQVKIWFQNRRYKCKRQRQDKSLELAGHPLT

HOXA2 [4] = molecular target: HOXA2 (Homo sapiens, UniProt O43364 129-215, R185K)
Sequence of HOXA2 (Homo sapiens, UniProt O43364 129-215, R185K) (O43364 129-215 R185K): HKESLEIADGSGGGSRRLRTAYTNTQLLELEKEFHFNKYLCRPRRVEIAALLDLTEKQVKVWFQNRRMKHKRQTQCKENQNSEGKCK

MSX2 [5] = molecular target: MSX2 (Homo sapiens, UniProt P35548 130-214)
Sequence of MSX2 (Homo sapiens, UniProt P35548 130-214) (P35548 130-214): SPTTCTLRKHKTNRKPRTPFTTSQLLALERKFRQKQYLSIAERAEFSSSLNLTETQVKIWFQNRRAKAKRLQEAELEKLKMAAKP

NKX2-6 [6] = molecular target: T2, NKX2-6 (Homo sapiens, UniProt A6NCS4 118-204, F151L)
T2 sequence: T1 sequence with F34L

MSX2 [7] = molecular target: MSX2 (Homo sapiens, UniProt P35548 130-214, F161Y)
Sequence of MSX2 (Homo sapiens, UniProt P35548 130-214, F161Y) (P35548 130-214 F161Y): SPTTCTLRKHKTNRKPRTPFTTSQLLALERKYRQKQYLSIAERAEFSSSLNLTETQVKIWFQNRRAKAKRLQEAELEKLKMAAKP

HOXA2 [8] = molecular target: HOXA2 (Homo sapiens, UniProt O43364 129-215, Y150S)
Sequence of HOXA2 (Homo sapiens, UniProt O43364 129-215, Y150S) (O43364 129-215 Y150S): as the sequence (O43364 129-215 R185K) above, with Y22S, K57R counted along it

HOXA2 [9] = molecular target: HOXA2 (Homo sapiens, UniProt O43364 129-215)
Sequence of HOXA2 (Homo sapiens, UniProt O43364 129-215) (O43364 129-215): as the sequence (O43364 129-215 R185K) above, with K57R counted along it

SIX6 [10] = molecular target: T3, SIX6 (Homo sapiens, UniProt O95475 114-200, T165G)
T3 sequence: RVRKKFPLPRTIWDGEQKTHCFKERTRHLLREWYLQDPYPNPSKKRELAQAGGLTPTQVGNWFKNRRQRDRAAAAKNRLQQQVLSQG

SIX6 [11] = molecular target: T4, SIX6 (Homo sapiens, UniProt O95475 114-200, T165A)
T4 sequence: T3 sequence with G52A

NKX3-2 [12] = molecular target: NKX3-2 (Homo sapiens, UniProt P78367 192-278, P234S)
Sequence of NKX3-2 (Homo sapiens, UniProt P78367 192-278, P234S) (P78367 192-278 P234S): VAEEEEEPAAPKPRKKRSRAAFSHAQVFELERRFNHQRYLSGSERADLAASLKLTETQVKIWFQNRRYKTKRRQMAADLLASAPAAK

NKX3-2 [13] = molecular target: NKX3-2 (Homo sapiens, UniProt P78367 192-278)
Sequence of NKX3-2 (Homo sapiens, UniProt P78367 192-278) (P78367 192-278): as the sequence (P78367 192-278 P234S) above, with S43P counted along it

VAX1 [14] = molecular target: VAX1 (Homo sapiens, UniProt Q5SQQ9 86-172)
Sequence of VAX1 (Homo sapiens, UniProt Q5SQQ9 86-172) (Q5SQQ9 86-172): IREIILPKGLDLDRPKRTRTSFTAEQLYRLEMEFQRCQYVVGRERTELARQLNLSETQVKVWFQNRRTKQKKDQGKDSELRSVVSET

VAX1 [15] = molecular target: VAX1 (Homo sapiens, UniProt Q5SQQ9 86-172, T142I)
Sequence of VAX1 (Homo sapiens, UniProt Q5SQQ9 86-172, T142I) (Q5SQQ9 86-172 T142I): as the sequence (Q5SQQ9 86-172) above, with T57I counted along it

VAX1 [16] = molecular target: VAX1 (Homo sapiens, UniProt Q5SQQ9 86-172, K157R)
Sequence of VAX1 (Homo sapiens, UniProt Q5SQQ9 86-172, K157R) (Q5SQQ9 86-172 K157R): as the sequence (Q5SQQ9 86-172) above, with K72R counted along it

Sequence of HOXA2 (Homo sapiens, UniProt O43364 129-215, R185T) (O43364 129-215 R185T): as the sequence (O43364 129-215 R185K) above, with K57T counted along it
Sequence of MSX2 (Homo sapiens, UniProt P35548 130-214, R199I) (P35548 130-214 R199I): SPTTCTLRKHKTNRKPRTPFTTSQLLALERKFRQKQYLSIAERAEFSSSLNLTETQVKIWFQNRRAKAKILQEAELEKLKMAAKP
Sequence of HESX1 (Q9UBX0 95-180): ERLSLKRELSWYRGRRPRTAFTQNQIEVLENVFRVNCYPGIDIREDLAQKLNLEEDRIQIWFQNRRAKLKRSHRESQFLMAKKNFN

Q: ATTTACGC was tested. Which binding signal (HESX1) did it give?
A: The binding signal was 7.63 upbm affinity estimate (log intensity, higher = more binding, comparable within an allelic series).

Q: Which binding signal (HOXA2 [1]) does the source give for CGCCACGC here?
A: The binding signal was 7.14 upbm affinity estimate (log intensity, higher = more binding, comparable within an allelic series).

Q: What about the binding signal (MSX2 [2]) of the same sequence?
A: The binding signal was 9.28 upbm affinity estimate (log intensity, higher = more binding, comparable within an allelic series).

Q: And the binding signal (NKX2-6 [3])?
A: Its binding signal is 9.43 upbm affinity estimate (log intensity, higher = more binding, comparable within an allelic series).

Q: What about the binding signal (HOXA2 [4]) of the same sequence?
A: Its binding signal is 10.1 upbm affinity estimate (log intensity, higher = more binding, comparable within an allelic series).

Q: And the binding signal (MSX2 [5])?
A: Its binding signal is 9.35 upbm affinity estimate (log intensity, higher = more binding, comparable within an allelic series).

Q: And the binding signal (NKX2-6 [6])?
A: The binding signal was 9.12 upbm affinity estimate (log intensity, higher = more binding, comparable within an allelic series).

Q: What about the binding signal (MSX2 [7]) of the same sequence?
A: The binding signal was 9.31 upbm affinity estimate (log intensity, higher = more binding, comparable within an allelic series).

Q: What about the binding signal (HOXA2 [8]) of the same sequence?
A: Its binding signal is 10.3 upbm affinity estimate (log intensity, higher = more binding, comparable within an allelic series).

Q: What about the binding signal (HOXA2 [9]) of the same sequence?
A: Its binding signal is 7.2 upbm affinity estimate (log intensity, higher = more binding, comparable within an allelic series).

Q: Which results are given for GCTAATCA?
A: binding signal (HOXA2 [1]): 12.5 upbm affinity estimate (log intensity, higher = more binding, comparable within an allelic series); binding signal (MSX2 [2]): 11 upbm affinity estimate (log intensity, higher = more binding, comparable within an allelic series)

Q: Which binding signal (SIX6 [10]) does the source give for ACGACACC here?
A: The binding signal was 10.6 upbm affinity estimate (log intensity, higher = more binding, comparable within an allelic series).

Q: And the binding signal (SIX6 [11])?
A: The binding signal was 10.6 upbm affinity estimate (log intensity, higher = more binding, comparable within an allelic series).

Q: GGATATTA was tested. Which binding signal (HOXA2 [1]) did it give?
A: Its binding signal is 10.4 upbm affinity estimate (log intensity, higher = more binding, comparable within an allelic series).

Q: And the binding signal (HOXA2 [4])?
A: The binding signal was 12 upbm affinity estimate (log intensity, higher = more binding, comparable within an allelic series).

Q: And the binding signal (HOXA2 [8])?
A: The binding signal was 10.8 upbm affinity estimate (log intensity, higher = more binding, comparable within an allelic series).

Q: What about the binding signal (HOXA2 [9]) of the same sequence?
A: The binding signal was 10.6 upbm affinity estimate (log intensity, higher = more binding, comparable within an allelic series).

Q: Which binding signal (HOXA2 [1]) does the source give for AACCGGGC here?
A: The binding signal was 7.08 upbm affinity estimate (log intensity, higher = more binding, comparable within an allelic series).

Q: And the binding signal (HOXA2 [4])?
A: The binding signal was 10.3 upbm affinity estimate (log intensity, higher = more binding, comparable within an allelic series).

Q: What about the binding signal (HOXA2 [8]) of the same sequence?
A: The binding signal was 10.3 upbm affinity estimate (log intensity, higher = more binding, comparable within an allelic series).

Q: And the binding signal (NKX3-2 [12])?
A: Its binding signal is 10.4 upbm affinity estimate (log intensity, higher = more binding, comparable within an allelic series).

Q: What about the binding signal (HOXA2 [9]) of the same sequence?
A: Its binding signal is 7.35 upbm affinity estimate (log intensity, higher = more binding, comparable within an allelic series).

Q: What about the binding signal (NKX3-2 [13]) of the same sequence?
A: The binding signal was 10.4 upbm affinity estimate (log intensity, higher = more binding, comparable within an allelic series).

Q: What does the source list for CCTGCCAC?
A: binding signal (HOXA2 [1]): 7.29 upbm affinity estimate (log intensity, higher = more binding, comparable within an allelic series); binding signal (HOXA2 [4]): 10.3 upbm affinity estimate (log intensity, higher = more binding, comparable within an allelic series); binding signal (HOXA2 [8]): 10.6 upbm affinity estimate (log intensity, higher = more binding, comparable within an allelic series); binding signal (HOXA2 [9]): 7.12 upbm affinity estimate (log intensity, higher = more binding, comparable within an allelic series)

Q: How did the binding signal (HOXA2 [1]) turn out when GGGAGCCC was run?
A: Its binding signal is 7.4 upbm affinity estimate (log intensity, higher = more binding, comparable within an allelic series).

Q: And the binding signal (HOXA2 [4])?
A: Its binding signal is 10.3 upbm affinity estimate (log intensity, higher = more binding, comparable within an allelic series).

Q: And the binding signal (VAX1 [14])?
A: The binding signal was 7.23 upbm affinity estimate (log intensity, higher = more binding, comparable within an allelic series).

Q: And the binding signal (VAX1 [15])?
A: Its binding signal is 7.09 upbm affinity estimate (log intensity, higher = more binding, comparable within an allelic series).

Q: What about the binding signal (HOXA2 [8]) of the same sequence?
A: The binding signal was 10.5 upbm affinity estimate (log intensity, higher = more binding, comparable within an allelic series).

Q: What about the binding signal (HOXA2 [9]) of the same sequence?
A: The binding signal was 7.35 upbm affinity estimate (log intensity, higher = more binding, comparable within an allelic series).

Q: And the binding signal (VAX1 [16])?
A: Its binding signal is 7.13 upbm affinity estimate (log intensity, higher = more binding, comparable within an allelic series).

Q: CGATTACA was tested. Which binding signal (HOXA2 [1]) did it give?
A: The binding signal was 10.3 upbm affinity estimate (log intensity, higher = more binding, comparable within an allelic series).

Q: And the binding signal (HOXA2 [4])?
A: The binding signal was 12 upbm affinity estimate (log intensity, higher = more binding, comparable within an allelic series).

Q: And the binding signal (HOXA2 [8])?
A: Its binding signal is 10.7 upbm affinity estimate (log intensity, higher = more binding, comparable within an allelic series).

Q: And the binding signal (HOXA2 [9])?
A: Its binding signal is 9.9 upbm affinity estimate (log intensity, higher = more binding, comparable within an allelic series).

Q: What does the source list for CCCCCCCG?
A: binding signal (HOXA2 [1]): 6.93 upbm affinity estimate (log intensity, higher = more binding, comparable within an allelic series); binding signal (HOXA2 [4]): 9.85 upbm affinity estimate (log intensity, higher = more binding, comparable within an allelic series); binding signal (HOXA2 [8]): 10.2 upbm affinity estimate (log intensity, higher = more binding, comparable within an allelic series); binding signal (HOXA2 [9]): 7.13 upbm affinity estimate (log intensity, higher = more binding, comparable within an allelic series)
